According to PubChem BioAssay (NCATS):
Inconclusive results are not listed. The source made the active and inactive calls. Calls follow the shape of the dose curve; as a rule, active = well fitted curve in the direction sought with a large enough effect; inconclusive = small, poorly fitted or top-dose-only effect, or another doubt; inactive = no such curve, though single readings can be large; an effect the other way counts as inactive or inconclusive.

How the values were obtained:
[1] = molecular target: Rap guanine nucleotide exchange factor 3 (Homo sapiens) (UniProt O95398); assay: Confirmatory qHTS for agonist of cAMP-regulated guanine nucleotide exchange factor 3 (EPAC1) (AID 1645881);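 also: EPAC1 catalysed release of BODIPY-GDP from Rap1B seen as fluorescence loss; 100% = effect of cAMP agonist control; nearly all actives have a fitted effect of over 75% in size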
[2] = molecular target: Rap guanine nucleotide exchange factor 4 (Homo sapiens) (UniProt Q8WZA2); assay: Confirmatory qHTS for agonist of cAMP-regulated guanine nucleotide exchange factor 4 (EPAC2) (AID 1645884);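 also: nucleotide exchange releases bodipy-GDP from Rap1 and this lowers its fluorescence; % is scaled to controls: 0 for no effect and ±100 for the full control effect; nearly all actives have a fitted effect of over 65% in size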
[3] = molecular target: Rap guanine nucleotide exchange factor 4 (Homo sapiens) (UniProt Q8WZA2); assay: Confirmatory qHTS for antagonist of cAMP-regulated guanine nucleotide exchange factor 4 (EPAC2) (AID 1645885); also: % is scaled to controls: 0 for no effect and ±100 for the full control effect; nearly all actives have a fitted effect of over 25% in size
[4] = molecular target: Rap guanine nucleotide exchange factor 3 (Homo sapiens) (UniProt O95398); assay: Counterscreen qHTS for antagonist of cAMP-regulated guanine nucleotide exchange factor 3 (EPAC1) (AID 1645888);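 also: fluorescence loss as bound BODIPY-GDP is released from Rap1B; % of control where 0% means no effect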
Summary of the method: (§1)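 Measured: fluorescence of BODIPY-GDP bound to Rap1B, which falls as exchange proceeds. Conditions include 50 uM competing GDP, 5 and 30 min reads, and a later cAMP challenge for antagonist detection.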

[5] = molecular target: Rap guanine nucleotide exchange factor 3 (Homo sapiens) (UniProt O95398); assay: Counterscreen qHTS for agonist of cAMP-regulated guanine nucleotide exchange factor 3 (EPAC1) (AID 1645889); also: % of control where 0% means no effect; nearly all actives have a fitted effect of over 40% in size
Summary of the method: as §1

[6] = molecular target: Tyrosyl-DNA phosphodiesterase 1 (Homo sapiens) (UniProt Q9NUW8); assay: Confirmation Assay for Inhibitors of Tyrosyl-DNA Phosphodiesterase (TDP1) (AID 489007); details: recombinant human TDP1 enzymatic activity, dose-response; also: potency is read from the fitted curve at half-maximal effect; nearly all actives have a fitted effect of over 40% in size
Summary of the method: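 Tdp1 1 nM + cpd, 15 min RT; add biotin/phosphotyrosine-FITC oligo 15 nM, 5 min RT; add AS donor/acceptor beads 10 ug/ml, 10 min RT; read AlphaScreen. No-enzyme wells = max signal.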

Rap guanine nucleotide exchange factor 4 (Homo sapiens), sequence (Q8WZA2 whole entry, looked up): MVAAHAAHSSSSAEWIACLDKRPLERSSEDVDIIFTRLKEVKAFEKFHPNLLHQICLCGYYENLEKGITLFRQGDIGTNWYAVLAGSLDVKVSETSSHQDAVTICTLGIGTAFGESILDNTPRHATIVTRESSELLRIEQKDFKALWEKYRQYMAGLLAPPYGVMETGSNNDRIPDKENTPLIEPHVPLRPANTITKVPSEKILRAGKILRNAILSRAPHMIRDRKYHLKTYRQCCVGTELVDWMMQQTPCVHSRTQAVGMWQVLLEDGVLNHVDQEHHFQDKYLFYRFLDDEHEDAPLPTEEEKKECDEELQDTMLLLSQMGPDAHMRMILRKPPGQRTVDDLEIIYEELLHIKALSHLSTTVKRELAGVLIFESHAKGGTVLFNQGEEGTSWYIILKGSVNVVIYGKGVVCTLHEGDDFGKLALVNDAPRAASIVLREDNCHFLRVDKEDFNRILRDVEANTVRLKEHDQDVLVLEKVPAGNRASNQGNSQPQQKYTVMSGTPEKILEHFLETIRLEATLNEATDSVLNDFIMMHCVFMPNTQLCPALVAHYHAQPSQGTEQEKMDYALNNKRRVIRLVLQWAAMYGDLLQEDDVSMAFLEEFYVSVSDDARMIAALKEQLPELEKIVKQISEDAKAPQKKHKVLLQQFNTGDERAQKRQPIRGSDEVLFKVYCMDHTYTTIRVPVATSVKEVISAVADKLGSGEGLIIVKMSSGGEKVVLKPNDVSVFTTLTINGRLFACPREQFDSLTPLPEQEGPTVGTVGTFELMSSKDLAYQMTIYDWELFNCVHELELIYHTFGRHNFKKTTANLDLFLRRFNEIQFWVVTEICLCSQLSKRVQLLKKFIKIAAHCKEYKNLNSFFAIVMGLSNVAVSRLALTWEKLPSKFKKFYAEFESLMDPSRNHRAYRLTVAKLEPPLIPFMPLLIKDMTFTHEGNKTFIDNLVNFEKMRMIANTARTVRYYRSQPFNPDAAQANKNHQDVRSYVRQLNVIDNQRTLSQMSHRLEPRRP
Rap guanine nucleotide exchange factor 3 (Homo sapiens), sequence (O95398 whole entry, looked up): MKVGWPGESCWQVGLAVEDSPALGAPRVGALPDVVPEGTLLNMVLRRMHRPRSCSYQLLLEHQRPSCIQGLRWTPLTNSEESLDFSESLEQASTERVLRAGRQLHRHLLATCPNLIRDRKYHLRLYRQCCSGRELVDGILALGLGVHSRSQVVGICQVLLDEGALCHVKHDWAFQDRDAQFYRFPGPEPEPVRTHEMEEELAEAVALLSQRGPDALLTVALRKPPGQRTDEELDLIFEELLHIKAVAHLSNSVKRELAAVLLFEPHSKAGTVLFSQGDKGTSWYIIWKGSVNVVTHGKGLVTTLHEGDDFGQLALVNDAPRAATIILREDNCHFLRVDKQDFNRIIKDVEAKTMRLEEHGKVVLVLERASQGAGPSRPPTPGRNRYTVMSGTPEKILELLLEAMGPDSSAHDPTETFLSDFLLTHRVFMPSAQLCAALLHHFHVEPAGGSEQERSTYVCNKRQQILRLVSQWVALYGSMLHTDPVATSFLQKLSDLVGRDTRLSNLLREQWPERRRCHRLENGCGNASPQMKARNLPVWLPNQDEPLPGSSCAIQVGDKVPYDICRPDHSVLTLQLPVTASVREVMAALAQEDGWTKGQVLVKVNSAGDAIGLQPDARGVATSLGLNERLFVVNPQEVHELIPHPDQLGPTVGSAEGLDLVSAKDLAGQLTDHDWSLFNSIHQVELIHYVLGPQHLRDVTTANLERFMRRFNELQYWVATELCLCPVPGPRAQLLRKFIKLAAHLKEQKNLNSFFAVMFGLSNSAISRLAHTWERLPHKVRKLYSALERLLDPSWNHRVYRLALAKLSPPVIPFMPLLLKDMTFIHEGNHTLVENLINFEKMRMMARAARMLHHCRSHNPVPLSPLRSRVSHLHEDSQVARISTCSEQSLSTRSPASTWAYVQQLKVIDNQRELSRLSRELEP
Tyrosyl-DNA phosphodiesterase 1 (Homo sapiens), sequence (Q9NUW8 whole entry, looked up): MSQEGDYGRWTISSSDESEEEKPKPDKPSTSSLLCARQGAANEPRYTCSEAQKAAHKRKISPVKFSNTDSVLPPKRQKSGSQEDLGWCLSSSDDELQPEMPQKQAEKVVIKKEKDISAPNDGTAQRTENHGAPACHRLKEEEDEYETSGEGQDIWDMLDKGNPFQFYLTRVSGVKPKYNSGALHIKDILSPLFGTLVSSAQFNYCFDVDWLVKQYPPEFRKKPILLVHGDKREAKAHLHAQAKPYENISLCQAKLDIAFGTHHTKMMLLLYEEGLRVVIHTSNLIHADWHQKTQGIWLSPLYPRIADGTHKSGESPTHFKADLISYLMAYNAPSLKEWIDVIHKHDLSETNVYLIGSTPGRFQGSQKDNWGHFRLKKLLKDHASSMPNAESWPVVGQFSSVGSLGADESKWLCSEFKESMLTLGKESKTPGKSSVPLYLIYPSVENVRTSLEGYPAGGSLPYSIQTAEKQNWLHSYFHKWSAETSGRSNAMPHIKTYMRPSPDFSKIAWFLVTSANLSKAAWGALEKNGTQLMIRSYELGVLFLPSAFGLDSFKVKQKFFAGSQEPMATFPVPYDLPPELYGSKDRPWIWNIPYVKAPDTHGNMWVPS

Cc1cc(C=C2C(=O)NC(=S)NC2=O)c(C)n1C1CCCC1
inactive: Potency [1] | Potency [2] | Potency [3] | outcome [4] | Potency [5]

COc1cc(/C=C/c2nc3ccccc3c(=O)n2-c2cccc(O)c2)ccc1O
inactive: Potency [1] | Potency [2] | Potency [3] | outcome [4]

CCOC(=O)c1[nH]c2ccc(OC)cc2c1C(SCC(=O)O)c1ccc(C(F)(F)F)cc1 (stereo not given)
inactive: Potency [1] | activation [2] 2.9% [at 17.1 µM, percent relative to cAMP agonist control] | activity change, negative = inhibition [3] -9.73% [at 12.7 µM] | activity change, negative = inhibition [4] -0.779% [at 30.8 µM]

COc1ccc(N2C(=O)/C(=C/C=C/c3ccccc3[N+](=O)[O-])C(=O)NC2=S)cc1
inactive: Potency [1] | activation [2] 17.4% [at 17.1 µM, percent relative to cAMP agonist control] | activity change, negative = inhibition [3] 0.334% [at 12.7 µM] | activity change, negative = inhibition [4] 15.6% [at 30.8 µM] | activation [5] 4.75% [at 30.8 µM]

NC(=O)c1ccc(N=Cc2c(O)n(Cc3ccco3)c(=O)[nH]c2=O)cc1
active: Potency [6] 14.1 µM
inactive: Potency [1] | Potency [2] | Potency [3] | Potency [5]

COc1cc2c(cc1OC)-c1c(OC)c(OC)cc3c1[C@H](C2)N(C)CC3
inactive: Potency [1] | activation [2] 9.51% [at 17.1 µM, percent relative to cAMP agonist control] | activity change, negative = inhibition [3] -6.31% [at 12.7 µM] | activity change, negative = inhibition [4] 10.1% [at 30.8 µM]

CCOC(=O)[C@]12Cc3cc(Cl)ccc3[C@H]1N(Cc1ccccc1)C(=O)c1ccccc12
inactive: Potency [1] | Potency [2] | Potency [3] | outcome [4]

O=C1NC(=O)N(Cc2ccco2)C(=O)/C1=C/c1cccn1CCOc1ccccc1Cl
inactive: Potency [1] | Potency [2] | Potency [3] | Potency [5]
